Over roughly 16,000 sequences, “Z-score” has its median near -0.37; the highest 2% begin near 3.1. This is one part of a sample in which the highest values are shown more often than they occur.

92 sequences from the supplement of paper PMC5499739 can be followed below.

For this assay, the system named is RBM10 RRM1-ZnF-RRM2 (GST-tagged construct). The experiment in a line: RNAcompete 7-mer binding Z-score; higher = stronger binding preference. An outline of the steps: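 GST-tagged RBM10 constructs (20 pmol) and a designed pool of 241 399 RNAs up to 41 nt (1.5 nmol) were allowed to bind for 30 min at 4°C in 1 ml Hepes pH 7.8 buffer with glutathione Sepharose beads. After four 2-min washes at 4°C, bound RNA was identified by microarray hybridisation. Enrichment was scored per heptamer motif as a one-sided Z-score across the probes containing it.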
Consider AAAAAAA, for which the “RNAcompete 7-mer binding Z-score” value amounted to -0.49.

GUUAGGG: the “RNAcompete 7-mer binding Z-score” value was 3.65.

As to AUCUUGG, the “RNAcompete 7-mer binding Z-score” value was -0.311.

In the case of UCGGGGU, the “RNAcompete 7-mer binding Z-score” value came to 1.76.

With CGUGGGU, the “RNAcompete 7-mer binding Z-score” value was determined as 2.43.

GGGAAGA: the “RNAcompete 7-mer binding Z-score” value came out at 3.65.

As for UGGGUUG, the “RNAcompete 7-mer binding Z-score” value came to 2.56.

As for GCGAGGA, the “RNAcompete 7-mer binding Z-score” value turned out to be 2.06.

Turning to CGAUUGG, the “RNAcompete 7-mer binding Z-score” value amounted to 0.825.

GGAUAGG: the “RNAcompete 7-mer binding Z-score” value came out at 4.1.

In the case of CGAGGGU, the “RNAcompete 7-mer binding Z-score” value worked out at 3.55.

Turning to GAUAGGA, the “RNAcompete 7-mer binding Z-score” value is 3.17.

UGAUUAA: the “RNAcompete 7-mer binding Z-score” value was -0.118.

Take GUCUAAC: the “RNAcompete 7-mer binding Z-score” value is -0.486.

As to GAAUGGG, the “RNAcompete 7-mer binding Z-score” value is 4.77.

Take UACACCC: the “RNAcompete 7-mer binding Z-score” value is -0.77.

On to GAAUGGC, for which the “RNAcompete 7-mer binding Z-score” value was 1.68.

With AUGGGGC, the “RNAcompete 7-mer binding Z-score” value was 2.6.

For UGAGGGA, the “RNAcompete 7-mer binding Z-score” value was 4.05.

Regarding CUCAACA, the “RNAcompete 7-mer binding Z-score” value is -0.704.

As for GCGAGGG, the “RNAcompete 7-mer binding Z-score” value is 3.86.

Consider AGUUUUG, for which the “RNAcompete 7-mer binding Z-score” value was -0.0707.

In the case of CAGUCUU, the “RNAcompete 7-mer binding Z-score” value came to -0.857.

ACUGCUA: the “RNAcompete 7-mer binding Z-score” value came out at -0.653.

GUGGGAG: the “RNAcompete 7-mer binding Z-score” value came to 3.99.

For AGUGUGG, the “RNAcompete 7-mer binding Z-score” value was 2.64.

For the sequence UGGCUUU, the “RNAcompete 7-mer binding Z-score” value was determined as -0.464.

With AUUCUCC, the “RNAcompete 7-mer binding Z-score” value was -0.679.

In the case of CUUUAGG, the “RNAcompete 7-mer binding Z-score” value came out at -0.369.

On to CCGGGGU, for which the “RNAcompete 7-mer binding Z-score” value turned out to be 1.71.

For UAGAUGG, the “RNAcompete 7-mer binding Z-score” value was 2.16.

For the sequence GUCUCUC, the “RNAcompete 7-mer binding Z-score” value is -0.719.

For the sequence CUAGACA, the “RNAcompete 7-mer binding Z-score” value was -0.621.

As for ACGGGUC, the “RNAcompete 7-mer binding Z-score” value was determined as 1.42.

For GCCUACC, the “RNAcompete 7-mer binding Z-score” value was -0.726.

Turning to UGGUUGA, the “RNAcompete 7-mer binding Z-score” value stood at 1.31.

On to GAGGUGC, for which the “RNAcompete 7-mer binding Z-score” value came to 1.65.

In the case of AUAGGGG, the “RNAcompete 7-mer binding Z-score” value was found to be 4.15.

Take CUGUGUA: the “RNAcompete 7-mer binding Z-score” value amounted to -0.417.

Regarding GAUCGCU, the “RNAcompete 7-mer binding Z-score” value is -0.697.

AAGGUGC: the “RNAcompete 7-mer binding Z-score” value was 2.55.

Take GAUAGGG: the “RNAcompete 7-mer binding Z-score” value was 4.38.

Turning to CAUGGGG, the “RNAcompete 7-mer binding Z-score” value is 2.51.

Consider CGGGUUU, for which the “RNAcompete 7-mer binding Z-score” value is 1.01.

As for AGGUAGG, the “RNAcompete 7-mer binding Z-score” value came out at 3.72.

For the sequence AUCUCUG, the “RNAcompete 7-mer binding Z-score” value is -0.846.

Take CGAACGG: the “RNAcompete 7-mer binding Z-score” value is 1.41.

Regarding CGAGGGG, the “RNAcompete 7-mer binding Z-score” value is 3.29.

On to GGUAUGU, for which the “RNAcompete 7-mer binding Z-score” value is 1.33.

As for UCGUGGG, the “RNAcompete 7-mer binding Z-score” value was 2.23.

Take AAGGAGG: the “RNAcompete 7-mer binding Z-score” value amounted to 4.62.

Consider GCGGGGC, for which the “RNAcompete 7-mer binding Z-score” value came out at 2.5.

For AGAGACC, the “RNAcompete 7-mer binding Z-score” value amounted to -0.774.

As for ACUGGGG, the “RNAcompete 7-mer binding Z-score” value was 1.58.

In the case of GAGGGCU, the “RNAcompete 7-mer binding Z-score” value stood at 1.27.

In the case of AAGGUGA, the “RNAcompete 7-mer binding Z-score” value was 3.62.

Turning to AAUUGGG, the “RNAcompete 7-mer binding Z-score” value was 2.6.

For AAUUGUG, the “RNAcompete 7-mer binding Z-score” value amounted to -0.00512.

For AGGAGGU, the “RNAcompete 7-mer binding Z-score” value was 2.71.

Regarding CGCAACU, the “RNAcompete 7-mer binding Z-score” value came out at -0.825.

Take AUGUAGA: the “RNAcompete 7-mer binding Z-score” value is 0.243.

In the case of GGGGAAA, the “RNAcompete 7-mer binding Z-score” value amounted to 3.02.

For the sequence ACGAUAC, the “RNAcompete 7-mer binding Z-score” value is -0.413.

As to CAAAUAG, the “RNAcompete 7-mer binding Z-score” value came to -0.144.

Regarding GGCAAGG, the “RNAcompete 7-mer binding Z-score” value was found to be 3.47.

GGGUGAA: the “RNAcompete 7-mer binding Z-score” value is 3.66.

With AAGGUAA, the “RNAcompete 7-mer binding Z-score” value was found to be 3.65.

With CGGUAGG, the “RNAcompete 7-mer binding Z-score” value is 2.15.

In the case of UAAGGUA, the “RNAcompete 7-mer binding Z-score” value turned out to be 1.39.

Regarding GGGGUGA, the “RNAcompete 7-mer binding Z-score” value was 3.52.

In the case of AAGAUUU, the “RNAcompete 7-mer binding Z-score” value was -0.588.

On to GGGGGUC, for which the “RNAcompete 7-mer binding Z-score” value was 2.06.

Turning to AGGGGUC, the “RNAcompete 7-mer binding Z-score” value is 1.76.

In the case of CGGGGUU, the “RNAcompete 7-mer binding Z-score” value turned out to be 2.23.

As for GGGUAGG, the “RNAcompete 7-mer binding Z-score” value was 4.42.

In the case of AGGGGAU, the “RNAcompete 7-mer binding Z-score” value was 3.41.

Consider GGGUGCA, for which the “RNAcompete 7-mer binding Z-score” value came out at 3.

Take UAGGUAG: the “RNAcompete 7-mer binding Z-score” value was found to be 2.27.

In the case of GAAGGUG, the “RNAcompete 7-mer binding Z-score” value is 4.37.

Turning to GGGUGGA, the “RNAcompete 7-mer binding Z-score” value is 4.54.

Consider GCCAUGU, for which the “RNAcompete 7-mer binding Z-score” value was -0.632.

For the sequence AUGGAAA, the “RNAcompete 7-mer binding Z-score” value is 2.62.

With GUCAGUU, the “RNAcompete 7-mer binding Z-score” value worked out at -0.289.

For the sequence GGGUGCG, the “RNAcompete 7-mer binding Z-score” value came to 2.85.

As for GGAGGAA, the “RNAcompete 7-mer binding Z-score” value amounted to 3.08.

For the sequence GGUAAAG, the “RNAcompete 7-mer binding Z-score” value amounted to 3.35.

As for GCGCGGC, the “RNAcompete 7-mer binding Z-score” value is 0.811.

For the sequence CUUCUCA, the “RNAcompete 7-mer binding Z-score” value stood at -0.981.

As to UAAGGCU, the “RNAcompete 7-mer binding Z-score” value was 0.224.

As to CUGGGAA, the “RNAcompete 7-mer binding Z-score” value worked out at 1.36.

As to UUAGUAA, the “RNAcompete 7-mer binding Z-score” value came out at -0.355.

As to GUGAGGG, the “RNAcompete 7-mer binding Z-score” value was 4.
